Screening data: PubChem, National Center for Advancing Translational Sciences (NCATS)
Shown are actives, neighbours in structure and some others; about 0.65% of the full set was active somewhere.
SARS PLpro yeast: SARS-CoV PLP inhibition in yeast. Potency, µM (highest dose often 32.9 µM), for inactives: top-dose activity, positive = growth rescue, usual class: activators. actives 0.19% (n = 330,000). S. cerevisiae expressing SARS-CoV PLpro, growth rescue; also: 0% is about no effect; nearly all actives have a fitted effect of over 55% in size
AMA1-RON2 inh: inhibitors of Plasmodium falciparum AMA1-RON2 interaction | AlphaScreen AMA1-biotinylated RON2 peptide binding | actives 0.2% (n = 360,000) | Potency, µM (top dose mostly 58.2 µM), for the others: top-dose activity change, negative = inhibition, hits mostly inhibitors; active = well fitted inhibition curve with a large enough effect; inconclusive = small, poorly fitted or top-dose-only effect; inactive = no such curve, though single readings can be large or run the other way;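 also: 0% = vehicle wells and -100% = peptide control; nearly all actives have a fitted effect of over 45% in size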
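AMA1 (3D7) with his tag at 25 nM final met compounds first, then biotinylated RON2 peptide at 25 nM; detection used donor plus acceptor beads, 10 µg/mL apiece, read by AlphaScreen after 30 min at room temperature.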
NS1 function inh: blocks influenza NS1 protein function; Potency, µM (titrated, usually from 46.1 µM), without a hit: top-dose activity, positive = more growth; actives 0.4% (n = 270,000); AID 2326; also: actives are rising curves; nearly all actives have a fitted effect of over 50% in size
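A cell-based growth assay was used: compounds that relieve NS1-induced slow growth of budding yeast raise OD600. Assay medium was yeast nitrogen base with ammonium sulphate and -URA supplement, pH 6.0, with 2% galactose.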
The depositor's hits bear a star; ? = inconclusive; . = no result given; [ ] = remark or other dose. Unless noted, calls follow the shape of the full dose curve. Potency is read from the fitted curve at half-maximal effect.

SMILES | SARS PLpro yeast | AMA1-RON2 inh | NS1 function inh
O=C1SC(SCc2ccccc2)=N/C1=C\c1ccco1 | . | ? | -4%
COc1ccc(N2CCN(C(=O)c3cn(C4CCCC4)c(=O)c4c3c3ccccc3n4C)CC2)cc1 | 0% | 14µM* | 10%
CN(C)S(=O)(=O)c1cccc(NC(=O)COC(=O)/C=C/c2ccco2)c1 | -12% | -7% | 6%
Cc1cc2cc(CNC(=O)c3ccc(S(=O)(=O)N4CCCCC4)cc3)ccc2n1C | 5% | 10% | 1.3µM*
CCc1nc2ccc(C(=O)NC3CCN(Cc4ccccc4)CC3)cn2c1N(C)Cc1ccc(N(C)C)cc1 | . | 22µM* | .
Cc1ccc(NS(=O)(=O)c2ccc(CCC(=O)NC3CC3)cc2)cc1 | 7% | 1% | 2%
COc1cccc(NC(=O)C2(C)CCCN2C(=O)C(C)C)c1OC (configuration not stated) | . | 0% | .
COc1cccc(CNc2ccc(N3CCCCC3)cc2)c1OC | -7% | 35µM* | ?
CN(Cc1ccc(N(C)C)cc1)C(=O)c1cc2ccccc2o1 | -19% | 14µM* | 0%
c1cc(CNc2ccc3c(c2)OCO3)ccn1 | -4% | -10% | 2%
CC(C(=O)O)N1C(=O)c2ccccc2C1=O (configuration not stated) | -7% | 5% | 2%
C/C=C/c1ccc(OCCCNC2CCCC2)c(OC)c1 | -4% | -16% | -3%
N#CC(=C1C=C(Br)C(=NO)C=C1Cl)c1cccc2ccccc12 | . | 14µM* | .
Fc1ccc(-c2csc(=S)[nH]2)cc1 | 0% | 101% | 5%
COc1ccc(N2CCC(CNC(=S)Nc3cc(C)cc(C)c3)C2)cc1 (configuration not stated) | 9% | 6.3µM* | 4%
O=C1NC(=S)N(c2ccccc2)C(=O)/C1=C/c1ccco1 | -5% | 8.9µM* | ?
COc1c(F)cccc1C1=CC(=O)C[C@H](c2ccc(F)cc2)C1 | . | -1% | .
CC1(C(=O)Nc2ccccc2)CCN1C(=O)C1(c2ccccc2)CC1 (configuration not stated) | . | 18% | .
Cc1ccc(C(=O)NCCNS(=O)(=O)c2ccccc2)cn1 | 0% | -16% | -2%
COc1ccccc1NC(=O)COC(=O)c1cc([N+](=O)[O-])ccc1N1CCCC1 | -2% | -15% | .
CCCSC1=N/C(=C\C=C\c2ccco2)C(=O)S1 | -24% | 11µM* | -80%
CCOC(=O)c1c(C)[nH]c(N=Nc2ccccc2)c1C | -27% | 13µM* | -82%
CN(C)c1ccc(/C=C/C=C/c2sc3ccccc3[n+]2C)cc1 | -1% | -26% | -65%
CCCCCC(=O)NC(=S)Nc1ccc(N2CCOCC2)cc1 | 13µM* | 14% | 10%
C/C(CC(=O)Nc1ccc2ccccc2c1)=N\NC(=O)c1ccc(O)c(O)c1 | -4% | 97% | -9%
SMILES | SARS PLpro yeast | AMA1-RON2 inh | NS1 function inh
CCCOc1ccc(/C(O)=C2/C(=O)C(=O)N(CCCN3CCOCC3)C2c2ccncc2)cc1 (configuration not stated) | -2% | . | 10µM*
CC[n+]1c(/C=C/C=C/c2ccc(N(C)C)cc2)sc2ccccc21 | -7% | 18µM* | -73%
CCN(CC(=O)Nc1ccc(NC(C)=O)cc1)C(=O)c1ccc(NC2CC2)c([N+](=O)[O-])c1 | -4% | -23% | .
COc1ccccc1N(C(C)=O)C1=C(Cl)C(=O)c2ccccc2C1=O | . | 13µM* | .
CCN(CC)CCOC(=O)C(Cc1ccco1)Cc1cccc2ccccc12 (configuration not stated) | . | 25µM* | .
Cc1ccc(C(C(=O)NC2CCCCC2)N(Cc2cccnc2)C(=O)c2csnn2)cc1 (configuration not stated) | -6% | 1% | 1%
COc1cccc(/C=N/NC(N)=S)c1OCc1ccccc1Cl | ? | 72% | 5%
COc1ccc(N=C2S/C(=C\c3ccc(Cl)c([N+](=O)[O-])c3)C(=O)N2CCN(C)C)cc1 | -3% | 14µM* | 6%
Cc1ccc(C(=O)NCC(=O)Nc2ccc(S(=O)(=O)Nc3cc(C)nc(C)n3)cc2)cc1 | 3% | -5% | .
COc1ccc(-c2cc(C(=O)OC(C)C(=O)Nc3c(C)n(C)n(-c4ccccc4)c3=O)c3ccccc3n2)cc1 (configuration not stated) | -76% | 8% | -10%
CC1CCN(c2nc3c(c(=O)[nH]c(=O)n3C)n2Cc2ccccc2)CC1 | -3% | -5% | 6%
COc1ccccc1-n1c(SCC(=O)OC(C)C)nc2cccnc21 | -2% | -6% | -31%
CN1C(=O)c2cccc(N(C)C)c2C1=O | 3% | ? | 2%
CCCN1C(=O)S/C(=C\c2ccc(N3CCOCC3)cc2C)C1=O | 7% | . | 5µM*
COc1cc(OC)cc(C(=O)Nc2ccc(S(=O)(=O)Nc3ccccn3)cc2)c1 | 0% | -5% | -2%
COc1ccc(Nc2nc(-c3sc(NC(C)=O)nc3C)cs2)cc1 | 3.2µM* | . | 16%
CC(C)(C)OC(=O)C[C@@H]1C/C=C\C[C@@H](CC(=O)N[C@@H](CO)Cc2ccccc2)C(=O)NC[C@@H](c2ccccc2)OC1=O | 1% | 1% | .
Cc1csc(NC(=O)CSc2ccc(-c3ccccn3)nn2)n1 | 7% | 32µM* | .
CNC(=S)Nc1cccc(-c2cnc3ccccc3n2)c1 | -2% | 23% | -3%
COc1ccc2c(c1)c(CC(=O)Nc1ccccc1OC)c(C)n2C(=O)c1ccc(Cl)cc1 | 11% | -22% | 23%
CN1CCN(c2nc(-c3ccccc3)c3cc(Cl)ccc3n2)CC1 | -6% | -8% | -9%
CCOC(=O)c1csc(CCNC(=O)c2ccccc2)n1 | . | 0% | .
Nc1c(CNCc2nnn(Cc3ccccc3)c2N)nnn1Cc1ccccc1 | . | 92% | .
CCN1C(=O)C(CC(=O)Nc2ccc(F)cc2)N(Cc2cccs2)C1=S (configuration not stated) | 0% | 11% | 2%
COc1cccc(-c2nc(CS(=O)(=O)CC(=O)Nc3ccc(C(C)=O)cc3)c(C)o2)c1 | -4% | -10% | 1%
SMILES | SARS PLpro yeast | AMA1-RON2 inh | NS1 function inh
CC(=O)c1cccc(CN2CCCC(CCC(=O)NCc3ccc(C)o3)C2)c1 (configuration not stated) | 0% | -19% | -4%
O=C(N/C(=C\c1ccco1)C(=O)N1CCOCC1)c1ccccc1Cl | 0% | 9% | -10%
COc1ccc2cc1Oc1ccc(cc1)C[C@H]1c3c(cc(OC)c4c3Oc3c(ccc5c3[C@H](C2)N(C)CC5)O4)CCN1C | -6% | -25% | .
O=C(Cc1cccs1)NCCS(=O)(=O)N1CCN(c2cccc(Cl)c2)CC1 | 5% | 3% | .
Cc1ccc(NC(=O)C(C)OC(=O)c2ccc(NS(=O)(=O)c3ccc(F)c(F)c3)cc2)cc1 (configuration not stated) | -9% | 11% | 4%
CCC(=O)NC(c1ccc(C)cc1)c1cc([N+](=O)[O-])c2cccnc2c1O (configuration not stated) | 3.2µM* | 27%[11.6 µM] | 15%
NC(=O)CSC1=Nc2ccccc2C2=NC(c3ccccc3)C(=O)N12 (configuration not stated) | 0% | 4% | .
CC(=O)c1ccc(NC2=C(N3CCOCC3)C(=O)c3ccccc3C2=O)cc1 | -9% | ? | -7%
COCCCN1C(=O)C(O)=C(C(=O)c2ccco2)C1c1ccccc1 (configuration not stated) | -5% | -1% | 2%
Cc1sc(N/N=C/C=C/c2ccccc2)nc1-c1ccccc1 | 13µM* | 52% | -2%
CC1(C)C(=O)NC(=O)N1Cc1ccccc1 | 2% | 3% | .
CCOCCOC(=O)c1cccc2c1-c1ccccc1C2=O | -3% | 11% | -10%
CC(C)CCNC(=O)c1cc(-c2ccco2)nc2ccccc12 | -3% | 7% | 23%
